Laboratory results taken from PubChem BioAssay (Tox21).
Inconclusive results are not listed. Calls of active or inactive are those of the source. Unless noted, calls come from the whole dose curve; as a rule, active = well fitted curve in the direction sought with a large enough effect in the repeat runs; inconclusive = weak or mixed curves; inactive = no such curve, though single readings can be large; an effect the other way counts as inactive or inconclusive.

Columns and labels:
[1] = qHTS assay for small molecules that induce genotoxicity in human embryonic kidney cells expressing luciferase-tagged ATAD5 (AID 651632); conditions: HEK293T ATAD5-luciferase induction, 16 h; series mostly up to 83.3 µM; note: nearly all actives have a fitted effect of over 15% in size; note: potency is the fitted concentration of half-maximal effect
Procedure, shortened: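 ATAD5-luc HEK293T, 2,000 cells/well; cpd or DMSO pin-transferred; 16 hr, 37C/5% CO2; Amplite 30 min RT; luminescence.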

[2] = qHTS assay for small molecule agonists of the p53 signaling pathway - cell viability (AID 651633; calls by dose curve; note: nearly all actives have a fitted effect of over 30% in size; note: potency is the fitted concentration of half-maximal effect); conditions: p53RE-bla HCT-116 viability, ATP luminescence, 16 h; series mostly up to 83.3 µM
Procedure, shortened: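 p53RE-bla cells were treated with compound for 16 hours at 37 C. Cytotoxicity was then measured as CellTiter-Glo luminescence after 30 min at room temperature.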

[3] = qHTS assay for small molecules that induce genotoxicity in human embryonic kidney cells expressing luciferase-tagged ATAD5 - cell viability (AID 651634; calls by dose curve; note: nearly all actives have a fitted effect of over 25% in size); conditions: HEK293T ATAD5-luc cells viability, CellTiter-Fluor, 15.5 h; series mostly up to 83.3 µM
Procedure, shortened: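 Fluorescence from CellTiter-Fluor, reporting protease activity within live cells, served as the viability read-out. HEK293T cells carrying luciferase-tagged ATAD5 had been treated with compound for 15.5 hr at 37C.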

[4] = qHTS assay for small molecule disruptors of the mitochondrial membrane potential (AID 720635); conditions: HepG2 mitochondrial membrane potential, Mito-MPS dye ratio; series mostly up to 83.2 µM; note: potency is the fitted concentration of half-maximal effect
Procedure, shortened: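 HepG2 cells exposed to compound 1 hr at 37C, then Mito-MPS dye 30 min. Ratio read of aggregate (540/590 nm) versus monomer (490/535 nm) fluorescence.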

[5] = qHTS assay to test for compound auto fluorescence at 590 nm (red) in HepG2 cells (AID 720674); conditions: HepG2 autofluorescence, red 540/590 nm, 1 h; series mostly up to 91.3 µM
Procedure, shortened: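 Fluorescence at 590 nm emission following 540 nm excitation was recorded from HepG2 wells one hour after compound transfer, with DMSO-only wells as vehicle and Rose Bengal sodium equivalency as the scale.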

[6] = qHTS assay to test for compound auto fluorescence at 535 nm (green) in HepG2 cells (AID 720675); conditions: green autofluorescence 485/535 nm, 1 h; series mostly up to 91.3 µM
[7] = qHTS assay to test for compound auto fluorescence at 460 nm (blue) in HEK293 cells (AID 720678); conditions: blue autofluorescence 405/460 nm; series mostly up to 91.3 µM; note: potency is the fitted concentration of half-maximal effect
Procedure, shortened: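 Triamterene serves as the blue fluorophore standard. Compound signal at 405/460 nm is read in HEK293 wells (2,000 cells, 10% dialyzed FBS) after overnight treatment at 37C.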

[8] = qHTS assay to test for compound auto fluorescence at 590 nm (red) in HEK293 cells (AID 720679); conditions: red autofluorescence 540/590 nm; series mostly up to 91.3 µM
Procedure, shortened: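 We plated HEK293 cells in 10% dialyzed FBS medium, let them adhere for 4-5 hr, then added 23 nL compound. Overnight at 37C and 5% CO2 preceded fluorescence measurement at 540/590nm.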

[9] = qHTS assay to test for compound auto fluorescence at 535 nm (green) in HEK293 cells (AID 720680); conditions: green autofluorescence 485/535 nm; series mostly up to 91.3 µM
[10] = qHTS assay to test for compound auto fluorescence at 460 nm (blue) in HEK293 cell free culture (AID 720681); conditions: cell-free medium, autofluorescence 405/460 nm (blue); series mostly up to 91.3 µM; note: potency is the fitted concentration of half-maximal effect
Procedure, shortened: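 Compounds were added to cell-free DMEM with 10% FBS and fluorescence read directly. The blue channel used 405 nm excitation and 460 nm emission, with triamterene as the reference fluorophore.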

[11] = qHTS assay to test for compound auto fluorescence at 535 nm (green) in HEK293 cell free culture (AID 720682); conditions: cell-free medium, green autofluorescence 485/535 nm, stronger effect = higher value; series mostly up to 91.3 µM
Procedure, shortened: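 Cell-free medium (DMEM, 10% FBS) receives compound or DMSO by pintool. Plate read directly at Ex 485/Em 535 nm. Signal converted to fluorescein equivalency.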

[12] = qHTS assay to test for compound auto fluorescence at 590 nm (red) in HEK293 cell free culture (AID 720683); conditions: cell-free medium autofluorescence, Ex540/Em590 red; series mostly up to 91.3 µM
Procedure, shortened: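 Cell-free wells of DMEM with 10% FBS received compound, and intrinsic fluorescence was read at excitation/emission 540/590 nm. Values expressed as equivalence to Rose Bengal sodium.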

[13] = qHTS assay to test for compound auto fluorescence at 590 nm (red) in HepG2 cell free culture (AID 720684); conditions: cell-free medium autofluorescence, red 540/590 nm; series mostly up to 91.3 µM
Procedure, shortened: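 Compound was pinned into wells holding MEM with 10% FBS and no cells, and red fluorescence was read at Ex/Em 540/590 nm. Signal is expressed as auto fluorescence equivalency relative to Rose Bengal sodium.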

[14] = qHTS assay to test for compound auto fluorescence at 460 nm (blue) in HepG2 cell free culture (AID 720685); conditions: Cell-free culture medium, blue autofluorescence 405/460 nm; series mostly up to 91.3 µM; note: potency is the fitted concentration of half-maximal effect
Procedure, shortened: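 Compound (23 nL) or DMSO pinned into cell-free MEM with 10% FBS; blue fluorescence read at 405/460 nm excitation/emission, expressed as auto-fluorescence equivalency to triamterene.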

[15] = qHTS assay to test for compound auto fluorescence at 535 nm (green) in HepG2 cell free culture (AID 720686); conditions: Cell-free medium, green autofluorescence 485/535 nm; series mostly up to 91.3 µM
[16] = qHTS assay to test for compound auto fluorescence at 460 nm (blue) in HepG2 cells (AID 720687); conditions: autofluorescence 405/460 nm, 1 h; series mostly up to 91.3 µM; note: potency is the fitted concentration of half-maximal effect
Procedure, shortened: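 HepG2 cells in MEM with 10% FBS, attached overnight at 37 C, were exposed to compound or DMSO for 1 hr at 37 C, 5% CO2. Blue fluorescence was read at 405/460 nm, with triamterene as reference fluorophore.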

[17] = biological target: Glucocorticoid receptor (Homo sapiens) (UniProt P04150); assay: qHTS assay to identify small molecule agonists of the glucocorticoid receptor (GR) signaling pathway (AID 720691; active = well fitted activation curve with a large enough effect in the signal ratio in the repeat runs, not every such curve was filed as active; the % refers to the signal ratio); conditions: GR-bla HeLa, beta-lactamase reporter ratio, 18 h; series mostly up to 62.4 µM
Procedure, shortened: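 Fluorescence intensity from LiveBLAzer B/G FRET substrate (2 h, room temperature) reports beta-lactamase expression driven by the glucocorticoid response element in GR-bla HeLa cells after 18 h compound exposure at 37 C.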

[18] = qHTS assay for small molecule disruptors of the mitochondrial membrane potential - cell viability (AID 720634; calls by dose curve;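 note: human HepG2 liver cancer cells; nearly all actives have a fitted effect of over 20% in size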); conditions: HepG2 viability, ATP luminescence (CellTiter-Glo), 1 h; series mostly up to 83.2 µM
Procedure, shortened: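 Cells: HepG2, 2,000/well, attached overnight. Compound 1 hr, 37 C/5% CO2. +m-MPI dye, +CellTiter-Glo 30 min RT. Readout: luminescence (ATP).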

[19] = biological target: Glucocorticoid receptor (Homo sapiens) (UniProt P04150); assay: qHTS assay to identify small molecule antagonists of the glucocorticoid receptor (GR) signaling pathway (AID 720692; active = well fitted inhibition curve with a large enough effect in the signal ratio in the repeat runs, not every such curve was filed as active; the % refers to the signal ratio); conditions: GR-bla HeLa, beta-lactamase FRET ratio, dexamethasone-stimulated, 18 h; series mostly up to 58.5 µM
Procedure, shortened: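 HeLa GR-bla cells; cmpd + dex 5 nM final, 18 h 37 C; LiveBLAzer B/G FRET substrate 2 h RT; fluorescence intensity read. Antagonist mode, qHTS.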

Measured: Potency
Tags give direction and shape of the fitted curve or compound fluorescence and quenching.

Chain of Glucocorticoid receptor (Homo sapiens) (P04150 whole entry, looked up): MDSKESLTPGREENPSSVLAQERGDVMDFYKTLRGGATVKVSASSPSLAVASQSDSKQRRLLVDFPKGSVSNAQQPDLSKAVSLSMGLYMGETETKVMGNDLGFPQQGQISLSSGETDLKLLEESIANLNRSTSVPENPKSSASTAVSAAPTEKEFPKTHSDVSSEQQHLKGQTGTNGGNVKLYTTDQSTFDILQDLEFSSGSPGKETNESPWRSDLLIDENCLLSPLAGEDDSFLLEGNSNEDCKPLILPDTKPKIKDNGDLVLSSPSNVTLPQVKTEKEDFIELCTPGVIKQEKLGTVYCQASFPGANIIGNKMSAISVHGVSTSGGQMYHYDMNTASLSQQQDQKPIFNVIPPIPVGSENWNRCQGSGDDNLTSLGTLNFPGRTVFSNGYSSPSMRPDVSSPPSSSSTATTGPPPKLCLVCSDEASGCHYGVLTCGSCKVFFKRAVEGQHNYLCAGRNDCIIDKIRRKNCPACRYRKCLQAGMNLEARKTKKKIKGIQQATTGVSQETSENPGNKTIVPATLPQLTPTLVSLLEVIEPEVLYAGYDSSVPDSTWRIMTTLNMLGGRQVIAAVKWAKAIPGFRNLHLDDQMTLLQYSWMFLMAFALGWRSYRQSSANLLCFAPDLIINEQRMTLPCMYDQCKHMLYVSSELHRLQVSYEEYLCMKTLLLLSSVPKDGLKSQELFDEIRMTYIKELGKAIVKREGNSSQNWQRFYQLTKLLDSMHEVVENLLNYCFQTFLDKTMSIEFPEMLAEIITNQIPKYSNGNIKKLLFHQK

O=[N+]([O-])c1cc([N+](=O)[O-])c2ccccc2c1
inactive: [1] | [2] | [3] | [5] | [6] | [7] | [8] | [9] | [10] | [11] | [12] | [13] | [14] | [15] | [16] | [17]
active: [4] 10.9 µM

Oc1ccc2ccc3cccc4ccc1c2c34
active: [4] 2.73 µM | [7] 35.5 µM [fluorescent] | [10] 44.7 µM | [14] 39.8 µM [fluorescent] | [16] 35.5 µM [fluorescent]
inactive: [1] | [2] | [3] | [5] | [6] | [8] | [9] | [11] | [12] | [13] | [15] | [17]

COc1ccc(OC)c(CC(C)N)c1 (stereo not given)
inactive: [1] | [3] | [18] | [4] | [5] | [6] | [7] | [8] | [9] | [10] | [11] | [12] | [13] | [14] | [15] | [16]

S=C(SSC(=S)N1CCCCC1)N1CCCCC1
active: [1] 29.8 µM
inactive: [3] | [18] | [4] | [5] | [6] | [7] | [9] | [10] | [11] | [13] | [14] | [15] | [16] | [19]

CC1(c2ccc(Oc3ccccc3)cc2)OC(=O)N(Nc2ccccc2)C1=O (stereo not given)
inactive: [1] | [3] | [5] | [6] | [7] | [8] | [9] | [10] | [11] | [12] | [13] | [14] | [15] | [16]
active: [4] 3.88 µM

Clc1ccc(CO/N=C(\Cn2ccnc2)c2ccc(Cl)cc2Cl)c(Cl)c1
inactive: [1] | [18] | [5] | [6] | [7] | [8] | [9] | [10] | [11] | [13] | [14] | [15] | [16]
active: [2] 26.6 µM

c1ccc2c(c1)[nH]c1cnccc12
inactive: [1] | [2] | [18] | [4] | [5] | [6] | [7] | [9] | [10] | [11] | [12] | [13] | [14] | [15]

CCOP(=S)(OCC)OC(Cl)C(Cl)(Cl)Cl (stereo not given)
active: [4] 61.1 µM
inactive: [1] | [3] | [5] | [6] | [7] | [8] | [9] | [10] | [11] | [12] | [13] | [14] | [15] | [16] | [17] | [19]

CCOCn1c(-c2ccc(Cl)cc2)c(C#N)c(Br)c1C(F)(F)F
active: [2] 30.6 µM | [4] 0.0486 µM
inactive: [1] | [5] | [6] | [7] | [8] | [9] | [10] | [11] | [13] | [14] | [15] | [16] | [17]

CC1(C)C(/C=C(\Cl)C(F)(F)F)C1C(=O)OC(C#N)c1cccc(Oc2ccccc2)c1 (stereo not given)
active: [4] 34.9 µM
inactive: [1] | [3] | [5] | [6] | [7] | [8] | [9] | [10] | [11] | [12] | [13] | [14] | [15] | [16]
